About 83,000 compounds went through this panel and 20% of them were active in at least one assay; those are over-represented in the sample as a whole.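 In brief: 96-well plates, 48 h treatment, single concentration, percent growth endpoint.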 Active and inactive are the calls of the source. How the source made its calls: active means growth percent below 10; inactive means the rest.
Each molecule was assayed on MDA-MB-468 breast (assay: NCI-60 one-dose screen, 48 h (100 = growth as untreated, 0 = no growth, -100 = all killed)). Conditions: 10 µM unless noted.

Structure (SMILES)	growth
Cc1n[nH]c2ccc(Br)cc2c1=O	99.9% (inactive)
O=C1COc2ccccc2C(=O)N1CCCCN1CCCCC1	76.3% (inactive)
CCN1C(=O)N(CC)C2NC(SC)=NC21 (stereo unspecified)	103% (inactive)
O=C(Nc1ccc(Cl)cc1)Nc1nc2ccc([N+](=O)[O-])cc2s1	-36.7% (active)
Cc1cc(N2CCC(N3CCCC3)CC2)nc(/N=C(\N)Nc2ccc(Cl)c(Cl)c2)n1	-81.4% (active)
O=C(Nc1ncc(Cc2ccccc2Cl)s1)c1ccc2c(c1)OCCO2	18.5% (inactive)
COc1cc(-c2nc(-c3ccccc3)[nH]c2-c2ccnc(NCCCNS(=O)(=O)c3ccc(C)cc3)n2)ccc1F	79.4% (inactive)
Nc1nc(N)c2c(n1)NC(c1ccc(Cl)cc1)CC(c1cccc(Nc3ccncc3)c1)=N2 (stereo unspecified)	57.4% (inactive)
N#Cc1ccc(O)c(C2=NCC(c3cccc(Oc4ccccc4)c3)O2)c1 (stereo unspecified)	27% (inactive)
CC(=O)Oc1ccc(C(c2ccc(OC(C)=O)cc2)c2ccccn2)cc1	17.3% (inactive)
CCOc1ccccc1NC(=O)CCl	79.4% (inactive)
Nc1nc(Cl)cc(=O)n1Cc1ccccc1	97.3% (inactive)
CSc1ccc2c(c1)C(N1CCN(C)CC1)Cc1ccccc1S2 (stereo unspecified)	-66.4% (active)
COCCOC(C)C(/C=N/NC(N)=S)=N/NC(N)=S (stereo unspecified)	7.98% (active)
CS(=O)(=O)c1ccc(-c2nc3ccccn3c2-c2nc3ccc([N+](=O)[O-])cc3[nH]2)cc1	104% (inactive)
O=C(Nc1cccc(-n2cc(-c3ccncc3)c(-c3ccc(O)c(Cl)c3)n2)c1)Nc1cccc(C(F)(F)F)c1	18.5% (inactive)
